Results on 31 molecules are retold here after article PMC9911399, “Two distinct binding modes provide the RNA-binding protein RbFox with extraordinary sequence specificity”.

Substitutions are numbered along the chain they refer to; changes in the protein carry UniProt numbers. In all, about 16,000 sequences were measured (“ka relative to ugcaugu”: median about 0.0091, highest 2% from about 0.032 on). Many of the other results were omitted from the sample, so the highest values are more common in it than they were.

First the molecules themselves.
T1: RBFOX1 RRM (Homo sapiens, UniProt Q9NWB1 109-208)
T1 sequence: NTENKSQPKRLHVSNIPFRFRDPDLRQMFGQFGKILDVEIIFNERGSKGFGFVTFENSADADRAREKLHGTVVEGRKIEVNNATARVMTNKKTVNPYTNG

B1: GCGUGGG (DNA:RNA)
RNA: GGGAGACCGGAAUUCAGAUUGUCCGCGUGGGUUAAAUCCCGUCGUAGCCACCA
DNA 1: CAATCTGAATTCCGGTCTCCC
DNA 2: TGGTGGCTACGACGGGATT
B2: AGAAUCG (DNA:RNA)
RNA: B1 RNA with G25A, C26G, G27A, U28A, G29U, G30C
DNA 1: CAATCTGAATTCCGGTCTCCC
DNA 2: TGGTGGCTACGACGGGATT
B3: AAGCGGU (DNA:RNA)
RNA: B1 RNA with G25A, C26A, U28C, G31U
DNA 1: CAATCTGAATTCCGGTCTCCC
DNA 2: TGGTGGCTACGACGGGATT
B4: AAAGAAG (DNA:RNA)
RNA: B1 RNA with G25A, C26A, G27A, U28G, G29A, G30A
DNA 1: CAATCTGAATTCCGGTCTCCC
DNA 2: TGGTGGCTACGACGGGATT
B5: GUCCCGC (DNA:RNA)
RNA: B1 RNA with C26U, G27C, U28C, G29C, G31C
DNA 1: CAATCTGAATTCCGGTCTCCC
DNA 2: TGGTGGCTACGACGGGATT
B6: GCUUGUG (DNA:RNA)
RNA: B1 RNA with G27U, G30U
DNA 1: CAATCTGAATTCCGGTCTCCC
DNA 2: TGGTGGCTACGACGGGATT
B7: GCUUCUG (DNA:RNA)
RNA: B1 RNA with G27U, G29C, G30U
DNA 1: CAATCTGAATTCCGGTCTCCC
DNA 2: TGGTGGCTACGACGGGATT
B8: GCUUCCG (DNA:RNA)
RNA: B1 RNA with G27U, G29C, G30C
DNA 1: CAATCTGAATTCCGGTCTCCC
DNA 2: TGGTGGCTACGACGGGATT
B9: CGUCCGC (DNA:RNA)
RNA: B1 RNA with G25C, C26G, G27U, U28C, G29C, G31C
DNA 1: CAATCTGAATTCCGGTCTCCC
DNA 2: TGGTGGCTACGACGGGATT
B10: GCGCUUC (DNA:RNA)
RNA: B1 RNA with U28C, G29U, G30U, G31C
DNA 1: CAATCTGAATTCCGGTCTCCC
DNA 2: TGGTGGCTACGACGGGATT
B11: ACUGUGU (DNA:RNA)
RNA: B1 RNA with G25A, G27U, U28G, G29U, G31U
DNA 1: CAATCTGAATTCCGGTCTCCC
DNA 2: TGGTGGCTACGACGGGATT
B12: ACCCUUU (DNA:RNA)
RNA: B1 RNA with G25A, G27C, U28C, G29U, G30U, G31U
DNA 1: CAATCTGAATTCCGGTCTCCC
DNA 2: TGGTGGCTACGACGGGATT
B13: GACAGCA (DNA:RNA)
RNA: B1 RNA with C26A, G27C, U28A, G30C, G31A
DNA 1: CAATCTGAATTCCGGTCTCCC
DNA 2: TGGTGGCTACGACGGGATT
B14: GUGAAUA (DNA:RNA)
RNA: B1 RNA with C26U, U28A, G29A, G30U, G31A
DNA 1: CAATCTGAATTCCGGTCTCCC
DNA 2: TGGTGGCTACGACGGGATT
B15: UGGGGAG (DNA:RNA)
RNA: B1 RNA with G25U, C26G, U28G, G30A
DNA 1: CAATCTGAATTCCGGTCTCCC
DNA 2: TGGTGGCTACGACGGGATT
B16: UGGGUGU (DNA:RNA)
RNA: B1 RNA with G25U, C26G, U28G, G29U, G31U
DNA 1: CAATCTGAATTCCGGTCTCCC
DNA 2: TGGTGGCTACGACGGGATT
B17: CUGGAAG (DNA:RNA)
RNA: B1 RNA with G25C, C26U, U28G, G29A, G30A
DNA 1: CAATCTGAATTCCGGTCTCCC
DNA 2: TGGTGGCTACGACGGGATT
B18: UGGGAAG (DNA:RNA)
RNA: B1 RNA with G25U, C26G, U28G, G29A, G30A
DNA 1: CAATCTGAATTCCGGTCTCCC
DNA 2: TGGTGGCTACGACGGGATT
B19: UGGAAGU (DNA:RNA)
RNA: B1 RNA with G25U, C26G, U28A, G29A, G31U
DNA 1: CAATCTGAATTCCGGTCTCCC
DNA 2: TGGTGGCTACGACGGGATT
B20: UGGAGUU (DNA:RNA)
RNA: B1 RNA with G25U, C26G, U28A, G30U, G31U
DNA 1: CAATCTGAATTCCGGTCTCCC
DNA 2: TGGTGGCTACGACGGGATT
B21: UGGGGAA (DNA:RNA)
RNA: B1 RNA with G25U, C26G, U28G, G30A, G31A
DNA 1: CAATCTGAATTCCGGTCTCCC
DNA 2: TGGTGGCTACGACGGGATT
B22: UGGGGUG (DNA:RNA)
RNA: B1 RNA with G25U, C26G, U28G, G30U
DNA 1: CAATCTGAATTCCGGTCTCCC
DNA 2: TGGTGGCTACGACGGGATT
B23: UGGUGGG (DNA:RNA)
RNA: B1 RNA with G25U, C26G
DNA 1: CAATCTGAATTCCGGTCTCCC
DNA 2: TGGTGGCTACGACGGGATT
B24: CUGGUGU (DNA:RNA)
RNA: B1 RNA with G25C, C26U, U28G, G29U, G31U
DNA 1: CAATCTGAATTCCGGTCTCCC
DNA 2: TGGTGGCTACGACGGGATT
B25: UGGGAGU (DNA:RNA)
RNA: B1 RNA with G25U, C26G, U28G, G29A, G31U
DNA 1: CAATCTGAATTCCGGTCTCCC
DNA 2: TGGTGGCTACGACGGGATT
B26: UGGUGUU (DNA:RNA)
RNA: B1 RNA with G25U, C26G, G30U, G31U
DNA 1: CAATCTGAATTCCGGTCTCCC
DNA 2: TGGTGGCTACGACGGGATT
B27: UCGCAGG (DNA:RNA)
RNA: B1 RNA with G25U, U28C, G29A
DNA 1: CAATCTGAATTCCGGTCTCCC
DNA 2: TGGTGGCTACGACGGGATT
B28: UACAUAC (DNA:RNA)
RNA: GGGAGACCGGAAUUCAGAUUGUCCUACAUACUUAAAUCCCGUCGUAGCCACCA
DNA 1: CAATCTGAATTCCGGTCTCCC
DNA 2: TGGTGGCTACGACGGGATT
B29: GGUAUUA (DNA:RNA)
RNA: B28 RNA with U25G, A26G, C27U, A30U, C31A
DNA 1: CAATCTGAATTCCGGTCTCCC
DNA 2: TGGTGGCTACGACGGGATT
B30: GGUAAUG (DNA:RNA)
RNA: B1 RNA with C26G, G27U, U28A, G29A, G30U
DNA 1: CAATCTGAATTCCGGTCTCCC
DNA 2: TGGTGGCTACGACGGGATT
B31: UUAGUUG (DNA:RNA)
RNA: B28 RNA with A26U, C27A, A28G, A30U, C31G
DNA 1: CAATCTGAATTCCGGTCTCCC
DNA 2: TGGTGGCTACGACGGGATT

This assay deals with T1, RBFOX1 RRM. The experiment in a line: EMSA; HiTS-Eq, 1 nM pool, 10 min; buffer printed only for the single-RNA assays: 10 mM Tris pH 7.5, 150 mM NaCl, 3.4 mM EDTA, 0.001% NP-40, 30 C. Conditions: tags: His6 N-terminal (pET28a); label: 5' 32P. Put shortly:
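These values rest on relative association constants, computed from read-count changes of each RNA species versus the control reaction and normalised to the cognate motif. Reads came from free RNA recovered by 8% native PAGE after purified RbFox RRM (wild type or mutant) at increasing concentrations was equilibrated for 10 min in 50 µL with 1 nM of a 5′-radiolabelled pool with 7 randomized nucleotides and DNA-annealed flanks.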
Take B1: the binding signal was 0.0174 KA relative to UGCAUGU.

With B2, the binding signal is 0.00981 KA relative to UGCAUGU.

For B3, the binding signal was 0.00838 KA relative to UGCAUGU.

For the molecule B4, the binding signal is 0.00539 KA relative to UGCAUGU.

As for B5, the binding signal was 0.0018 KA relative to UGCAUGU.

For the molecule B6, the binding signal is 0.0418 KA relative to UGCAUGU.

Take B7: the binding signal is 0.0318 KA relative to UGCAUGU.

With B8, the binding signal was 0.0121 KA relative to UGCAUGU.

In the case of B9, the binding signal is 0.00928 KA relative to UGCAUGU.

For the molecule B10, the binding signal is 0.0175 KA relative to UGCAUGU.

Regarding B11, the binding signal is 0.016 KA relative to UGCAUGU.

Take B12: the binding signal was 0.00524 KA relative to UGCAUGU.

Regarding B13, the binding signal is 0.0143 KA relative to UGCAUGU.

Consider B14, for which the binding signal was 0.00781 KA relative to UGCAUGU.

As to B15, the binding signal was 0.0199 KA relative to UGCAUGU.

Take B16: the binding signal was 0.0478 KA relative to UGCAUGU.

With B17, the binding signal is 0.0188 KA relative to UGCAUGU.

B18: the binding signal was 0.0374 KA relative to UGCAUGU.

For B19, the binding signal was 0.0205 KA relative to UGCAUGU.

In the case of B20, the binding signal is 0.0241 KA relative to UGCAUGU.

Regarding B21, the binding signal is 0.0174 KA relative to UGCAUGU.

Consider B22, for which the binding signal was 0.0422 KA relative to UGCAUGU.

For B23, the binding signal was 0.0153 KA relative to UGCAUGU.

Consider B24, for which the binding signal is 0.0254 KA relative to UGCAUGU.

In the case of B25, the binding signal was 0.0357 KA relative to UGCAUGU.

As to B26, the binding signal was 0.0267 KA relative to UGCAUGU.

On to B27, for which the binding signal is 0.0168 KA relative to UGCAUGU.

Regarding B28, the binding signal was 0.00108 KA relative to UGCAUGU.

As to B29, the binding signal is 0.00455 KA relative to UGCAUGU.

Turning to B30, the binding signal was 0.0152 KA relative to UGCAUGU.

With B31, the binding signal is 0.0187 KA relative to UGCAUGU.
